The text below walks through data of PubChem BioAssay (NCI).

The structures appear in SMILES notation. About 83,000 compounds went through this panel and 20% of them were active in at least one assay; those are over-represented in the sample as a whole.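 Testing used 96-well plates and a 48-hour single-concentration exposure. Example: -40 means 40% of the starting cells died.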 Unmarked numbers belong to inactive results. The source made the active and inactive calls. How the source made its calls: active means growth percent below 10; inactive means the rest.

Some test systems named below: SK-MEL-2 melanoma; EKVX NSCLC; SN12C renal; TK-10 renal; ACHN renal; CAKI-1 renal; A498 renal; MOLT-4 leukemia; RPMI-8226 leukemia; OVCAR-8 ovarian; OVCAR-5 ovarian; OVCAR-4 ovarian; SK-OV-3 ovarian; IGROV1 ovarian; OVCAR-3 ovarian; HS 578T breast; NCI/ADR-RES ovarian; CCRF-CEM leukemia; SR leukemia.
Common to all, as to experiment: NCI-60 one-dose screen, 48 h (100 = growth as untreated, 0 = no growth, -100 = all killed)
Common to all, as to conditions: 10 µM unless noted

`Cc1ccc2nc(-c3ccc(N(C)C)c(Br)c3)cn2c1`: the growth in the experiment on SK-MEL-2 melanoma is 94.3%; in the experiment on EKVX NSCLC it was 79.5%; with SN12C renal, 94.8%; in the experiment on TK-10 renal it was 146%; in the experiment with ACHN renal, 95.6%; with CAKI-1 renal it was 126%. The growth was 118% in the experiment on A498 renal; 28.6% with MOLT-4 leukemia; 71% in the experiment with RPMI-8226 leukemia; 93.8% with OVCAR-8 ovarian; 92.6% in the experiment on OVCAR-5 ovarian; 115% in the experiment with OVCAR-4 ovarian. Besides, the growth in the experiment on SK-OV-3 ovarian is 94.4%; in the experiment with IGROV1 ovarian, -8.76% (active); with OVCAR-3 ovarian, 103%; with HS 578T breast it was 83.2%; with NCI/ADR-RES ovarian it was 78.2%.
Consider `CCOc1cc(/C=C/C(=O)CC(=O)/C=C/c2ccc(OC(=O)CNc3nc4ccc(OC)cc4s3)c(OCC)c2)ccc1OC(=O)CNc1nc2ccc(OC)cc2s1`, for which the growth in the experiment on SK-MEL-2 melanoma was 59.1%; in the experiment on EKVX NSCLC, 41.7%; in the experiment with SN12C renal, 59%; with TK-10 renal it was 60.5%; with ACHN renal, 69.4%; with CAKI-1 renal, 75.9%. For the same compound, the growth with A498 renal is 91.6%; with CCRF-CEM leukemia, 4.63% (active); with MOLT-4 leukemia, 4.13% (active); in the experiment on SR leukemia, -27.3% (active); with RPMI-8226 leukemia, -27.2% (active); in the experiment on OVCAR-8 ovarian, 28.6%. Moreover, the growth in the experiment on OVCAR-5 ovarian is 99%; in the experiment with OVCAR-4 ovarian, 69.5%; with SK-OV-3 ovarian, 89.5%; in the experiment on OVCAR-3 ovarian it was 77.8%; in the experiment on HS 578T breast it was 23%; with NCI/ADR-RES ovarian, 82.3%.
Consider `COc1cc(/C=C/C(=O)c2c(C)n([O-])c3ccc(Cl)cc3[n+]2=O)cc(OC)c1OC`, for which the growth in the experiment on SK-MEL-2 melanoma is 61.8%; in the experiment with EKVX NSCLC, 65.8%; with SN12C renal, 80.1%; with TK-10 renal it was 103%; in the experiment with ACHN renal, 79.6%; in the experiment with CAKI-1 renal it was 107%. The growth in the experiment with A498 renal was 98.2%; with CCRF-CEM leukemia, -34.2% (active); in the experiment on MOLT-4 leukemia, -34.8% (active); in the experiment with SR leukemia, 11.8%; with RPMI-8226 leukemia it was 72.6%; in the experiment with OVCAR-8 ovarian, 50.8%. In addition, the growth with OVCAR-5 ovarian was 98.2%; in the experiment with OVCAR-4 ovarian, 71%; in the experiment with SK-OV-3 ovarian it was 104%; in the experiment with OVCAR-3 ovarian it was 102%; with HS 578T breast it was 70.5%; in the experiment on NCI/ADR-RES ovarian it was 73.5%.
For the compound `COc1ccc2c(c1)[n+](=O)c(C(=O)/C=C/c1cc(OC)c(OC)c(OC)c1)c(C)n2[O-]`, the growth in the experiment with SK-MEL-2 melanoma is 57.2%; with EKVX NSCLC, 61%; in the experiment with SN12C renal, 71.5%; in the experiment with TK-10 renal, 120%; in the experiment with ACHN renal, 65.9%; in the experiment on CAKI-1 renal it was 105%. Besides, the growth in the experiment with A498 renal was 77.1%; with CCRF-CEM leukemia, -63.6% (active); with MOLT-4 leukemia it was 13.2%; with SR leukemia, 29.5%; in the experiment on RPMI-8226 leukemia it was 32.3%; in the experiment on OVCAR-8 ovarian, 57.4%. The growth in the experiment with OVCAR-5 ovarian was 102%; in the experiment with OVCAR-4 ovarian, 72.3%; in the experiment on SK-OV-3 ovarian, 82.3%; in the experiment on IGROV1 ovarian, -27.6% (active); in the experiment with OVCAR-3 ovarian it was 102%; in the experiment with HS 578T breast, 63.4%. The growth in the experiment with NCI/ADR-RES ovarian is 73%.
Consider `O=c1oc2c(cc1-c1ccc([N+](=O)[O-])cc1)C(O)Oc1ccccc1-2` (centres undefined), for which the growth with SK-MEL-2 melanoma is 71.6%; in the experiment on EKVX NSCLC, 80.7%; in the experiment on SN12C renal it was 98.4%; in the experiment on TK-10 renal, 95.8%; in the experiment on ACHN renal it was 103%; with CAKI-1 renal, 78.2%. In addition, the growth is 84.8% with A498 renal; 62.5% in the experiment with CCRF-CEM leukemia; 63.6% with MOLT-4 leukemia; 56.2% in the experiment on SR leukemia; 50.2% in the experiment on RPMI-8226 leukemia; 94.7% in the experiment on OVCAR-8 ovarian. The growth in the experiment with OVCAR-5 ovarian was 82.1%; in the experiment with OVCAR-4 ovarian, 86.4%; in the experiment on SK-OV-3 ovarian, 99.6%; in the experiment on OVCAR-3 ovarian, 111%; in the experiment with HS 578T breast, 102%; in the experiment on NCI/ADR-RES ovarian, 72.2%.
Turning to `O=C(COc1cccc(/C=C2\Oc3ccc4ccccc4c3C2=O)c1)c1ccc(Cl)cc1`, the growth in the experiment on SK-MEL-2 melanoma was 57.5%; in the experiment on EKVX NSCLC, 92.8%; in the experiment with SN12C renal, 91.2%; in the experiment with TK-10 renal, 115%; with ACHN renal, 96.8%; with CAKI-1 renal it was 83%. Also, the growth in the experiment on A498 renal is 132%; in the experiment with CCRF-CEM leukemia, 25.3%; with MOLT-4 leukemia, 74%; in the experiment on SR leukemia, 51.6%; in the experiment on RPMI-8226 leukemia, 67.9%; in the experiment with OVCAR-8 ovarian, 80%. Moreover, the growth in the experiment with OVCAR-5 ovarian is 108%; with SK-OV-3 ovarian, 95.6%; in the experiment on OVCAR-3 ovarian, 93.8%; with HS 578T breast it was 92.8%; in the experiment with NCI/ADR-RES ovarian, 100%.
Turning to `Cc1cnc2nc(-c3ccc(N(C)C)cc3)cn2c1`, the growth is 101% with SK-MEL-2 melanoma; 91.7% in the experiment on EKVX NSCLC; 103% with SN12C renal; 97.6% with TK-10 renal; 112% in the experiment on ACHN renal; 108% with CAKI-1 renal. Besides, the growth with A498 renal was 107%; in the experiment with CCRF-CEM leukemia, 83.3%; in the experiment on MOLT-4 leukemia, 91.9%; with SR leukemia it was 100%; in the experiment on RPMI-8226 leukemia it was 117%; with OVCAR-8 ovarian, 103%. Further, the growth in the experiment on OVCAR-5 ovarian is 78.4%; in the experiment with OVCAR-4 ovarian it was 118%; with SK-OV-3 ovarian, 119%; with IGROV1 ovarian it was -14.9% (active); with OVCAR-3 ovarian, 107%; with HS 578T breast, 109%.
`COC(=O)C1(NC(=O)CNC(=O)OCc2ccccc2)CCCC1`: the growth in the experiment with SK-MEL-2 melanoma is 102%; with EKVX NSCLC, 98.2%; in the experiment with SN12C renal, 95.4%; in the experiment on TK-10 renal, 99.9%; in the experiment with ACHN renal, 105%; with CAKI-1 renal, 100%. Besides, the growth in the experiment with A498 renal was 96.9%; with CCRF-CEM leukemia it was 101%; in the experiment on MOLT-4 leukemia, 111%; in the experiment with SR leukemia, 100%; with OVCAR-8 ovarian, 106%; in the experiment with OVCAR-5 ovarian, 103%. The growth in the experiment with OVCAR-4 ovarian is 98.3%; with SK-OV-3 ovarian, 111%; in the experiment on IGROV1 ovarian it was 115%; in the experiment on OVCAR-3 ovarian, 149%; in the experiment with HS 578T breast, 131%; in the experiment with NCI/ADR-RES ovarian, 111%.
Turning to `CC(C)N(Cc1ccccc1)c1c(Cl)ssc1=O`, the growth in the experiment on SK-MEL-2 melanoma is 93.7%; with EKVX NSCLC, 100%; with SN12C renal, 99.7%; with TK-10 renal, 124%; with ACHN renal, 102%; in the experiment with CAKI-1 renal, 113%. The growth is 109% in the experiment with A498 renal; 121% with MOLT-4 leukemia; 115% with RPMI-8226 leukemia; 86.7% in the experiment with OVCAR-8 ovarian; 107% with OVCAR-5 ovarian; 104% in the experiment on OVCAR-4 ovarian. For the same compound, the growth in the experiment with SK-OV-3 ovarian was 93.7%; with IGROV1 ovarian, -9.19% (active); with OVCAR-3 ovarian, 92.5%; with HS 578T breast, 109%.
